The list is not random: actives were taken first. Their share in the collection is about 2.4%.
CHO-K1 Ca ag: counter-screen for M1 agonists: effect in parental CHO-K1 cells; Fluo-8 calcium fluorescence; scaled to maximal ATP response, vehicle zero; activation, % at 3 µM; actives 0.48% (n = 360,000); in the data active = activation above about 15%;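 also: untransfected CHO-K1 host cells lacking M1 receptor as counterscreen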
M1 antag: blocks human M1 muscarinic receptor; CHO-K1 hM1, Fluo-8 calcium fluorescence, ACh EC80 antagonist; P11229; actives 1.3% (n = 360,000); inhibition, % at 3 µM;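 active = percent inhibition above its own plate's cutoff, namely the mean of that plate's compound wells plus 3 SD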;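 also: peak over basal fluorescence ratio during 140 s after agonist addition; 0% = ACh EC80 plus DMSO and 100% = DMSO alone without agonist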
Target sequence (P11229 whole entry, looked up): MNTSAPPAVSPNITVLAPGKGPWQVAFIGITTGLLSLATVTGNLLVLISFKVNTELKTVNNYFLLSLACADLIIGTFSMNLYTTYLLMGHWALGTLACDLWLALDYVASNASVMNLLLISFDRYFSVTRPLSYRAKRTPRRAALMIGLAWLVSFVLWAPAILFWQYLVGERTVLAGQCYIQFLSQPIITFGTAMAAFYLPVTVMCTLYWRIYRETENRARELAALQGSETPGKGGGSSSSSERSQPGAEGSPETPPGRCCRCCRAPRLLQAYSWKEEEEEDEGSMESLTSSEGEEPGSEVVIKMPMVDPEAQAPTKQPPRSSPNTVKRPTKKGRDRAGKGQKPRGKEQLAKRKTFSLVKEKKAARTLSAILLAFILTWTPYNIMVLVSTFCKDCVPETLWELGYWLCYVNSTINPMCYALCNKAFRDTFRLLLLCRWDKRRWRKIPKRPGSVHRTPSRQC
CHO-K1 Ca antag: nonselective inhibitor or artifact in parental CHO-K1 cells; ATP-induced calcium, Fluo-8 fluorescence; inhibition, % at 3 µM; actives 0.6% (n = 360,000); AID 602250;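 active = inhibition above a per-plate cutoff, the plate's mean sample inhibition plus 3 SD, cut at about 24% in these data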;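 also: 0% = DMSO plus EC80 ATP and 100% = DMSO alone without ATP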
CHO-K1 Ca PAM: nonselective activator or artifact in parental CHO-K1 calcium assay; actives 0.02% (n = 360,000); activation, % at 3 µM; ATP EC20, Fluo-8 calcium fluorescence; 0% at ATP EC20, 100% at ATP max; AID 602247;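 active = activation above the run cutoff, the mean activation of all test compounds plus 3 SD, cut at about 40% in these data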;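 also: peak over basal fluorescence ratio in a 140 s read after ATP addition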
M1 ag: agonists of human M1 muscarinic receptor; CHO-K1 hM1, Fluo-8 calcium fluorescence, agonist mode; 0% DMSO, 100% acetylcholine EC100; AID 588814; activation, % at 3 µM; P11229; actives 0.33% (n = 360,000);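 active = activation above the run's mean compound activation plus 3 SD, cut at about 16% in these data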;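 also: peak over basal fluorescence ratio within a 140 s kinetic read after compound addition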
CHRM1 PAM: human CHRM1 positive allosteric modulation | P11229 | CHO-K1 hM1, Fluo-8 calcium fluorescence, ACh EC20; 0% = ACh EC20, 100% = maximal ACh | activation, % at 3 µM | actives 0.088% (n = 360,000) | AID 588819; in the data active = activation above about 19%, passing the limit was not always enough
Active calls of the source: *; . = no result shown.

SMILES | CHO-K1 Ca ag | M1 antag | CHO-K1 Ca antag | CHO-K1 Ca PAM | M1 ag | CHRM1 PAM
CC(Cc1ccccc1)NC(=O)CCCN1C(=O)c2ccccc2C1=O (configuration not stated) | 4.4 | -4.2 | -5.5 | 14.5 | -2.5 | -4.3
COc1cc(-c2nc(C(=O)NCC3CCCO3)cc3c2[nH]c2ccccc23)cc(OC)c1OC (configuration not stated) | 4.4 | 11.5 | 5.0 | -14.7 | -2.8 | -12.2
O=C(Nc1ccccc1)c1cc(S(=O)(=O)NCc2ccncc2)ccc1Cl | 13.5 | 20.4 | 23.7* | -12.2 | 7.5 | -5.3
O=C(Nc1ccc(Cl)c(Cl)c1)Nc1ccc(Br)cc1F | 11.0 | 27.9 | 27.5* | 1.1 | -0.2 | -19.1
Cc1c(C(=O)Nc2cc(F)ccc2F)sc2nc3n(c(=O)c12)CCCCC3 | 0.6 | -1.4 | -8.1 | 17.9 | 1.6 | 3.3
Cc1ccc(C)c(Cn2nnc3c(=O)[nH]c(C4CCCN(C(=O)c5cccs5)C4)nc32)c1 (configuration not stated) | -0.1 | -0.5 | -4.5 | 5.3 | -5.8 | 2.8
CCCCc1ccc(NC(=S)Nc2ccc(Cl)c(S(=O)(=O)N(C)C)c2)cc1 | 0.8 | 2.1 | -5.3 | 17.0 | -2.5 | 0.2
COc1cccc(N2CCN(C(=S)Nc3ccccc3OC)CC2)c1 | 0.3 | -6.3 | -8.0 | 10.2 | -3.5 | 10.2
CCOc1ccccc1CNC(=O)C1CCCN(c2nnc(C)c3c(C)n(-c4ccccc4)nc23)C1 (configuration not stated) | -1.8 | 42.8* | -22.9 | 4.3 | -5.8 | -18.7
COc1cc(Br)cc(CN2CCN(C/C=C/c3ccccc3)CC2)c1O | 3.5 | 95.8* | -24.1 | 20.5 | -12.6 | -31.9
N=c1c2c3c(sc2nc2n1CCCCC2)CCCCC3 | 2.8 | 92.2* | -13.2 | 8.4 | -4.5 | -21.4
Cc1ccccc1C(=O)OC1CCCN(C)C1 (configuration not stated) | 0.0 | 11.5 | 1.3 | 3.4 | -8.7 | -10.9
Cc1ccc(NC(=O)CC2(CC(=O)O)CCCC2)c(C)c1 | -0.3 | -10.8 | -10.8 | 9.4 | -4.8 | 12.1
NC(=O)Cc1ccc(C(=O)c2ccccc2F)s1 | 0.1 | 3.0 | 25.3* | -9.2 | -2.5 | -8.7
COc1ccccc1C(CNC(=O)c1ccc(NS(=O)(=O)c2ccc3c(c2)OCCO3)cc1)N(C)C (configuration not stated) | -0.4 | 40.3* | 14.6 | -20.1 | 8.3 | -15.2
COc1ccc(NC2CCCN(C(=O)CCCn3cncn3)C2)cc1 (configuration not stated) | 17.6* | 2.4 | 10.9 | 3.5 | -1.5 | 2.2
CC(C)CC(=O)NC(Nc1ccc([N+](=O)[O-])cc1)C(Cl)(Cl)Cl (configuration not stated) | 16.4* | 23.9 | 13.4 | 3.1 | -0.7 | -14.4
S=c1[nH]nc(-c2ccncc2)n1/N=C/C=C/c1ccco1 | 0.2 | 4.4 | 2.8 | 14.0 | -3.5 | 4.7
CSc1ccc(CN2CCC(CO)(Cc3ccc(Cl)cc3)CC2)cc1 | 3.4 | 55.7* | -3.1 | 11.2 | -2.3 | -22.9
CCOC(=O)c1csc(NC(=O)c2ccc(S(=O)(=O)N(CC)CC)cc2)n1 | 15.3* | -5.0 | -10.3 | 14.1 | -2.0 | 7.2
COc1ccc(Nc2c(C3CC3)nc3nc(C)cc(C)n23)cc1 | -0.3 | . | -17.8 | 26.5 | . | .
Cc1ccc(Nc2nc(N)nc(N)c2N=O)cc1Cl | 36.4* | . | -35.8 | 32.4 | . | .
COc1cccc(/C=N/NC(=O)c2ccc(N3CCCC3=O)cc2)c1 | 1.2 | -5.1 | -2.2 | -5.6 | -3.1 | 11.3
COc1ccc(NC(=O)C(Cl)=C(Cl)Cl)cn1 | 0.1 | -2.4 | -9.4 | 17.8 | -7.2 | 8.1
CC(C)(C)c1ccc(OCCC(=O)OCC(=O)N2c3ccccc3NC(=O)C2(C)C)cc1 | 7.0 | 34.2* | 18.2 | -18.7 | 1.8 | -12.8
SMILES | CHO-K1 Ca ag | M1 antag | CHO-K1 Ca antag | CHO-K1 Ca PAM | M1 ag | CHRM1 PAM
COc1cccc(Cn2cnc(-c3ccccc3OC)c2C2CC2)c1 | 8.5 | . | -14.9 | 10.6 | . | .
Cc1ccc(S(=O)(=O)n2c(N)nc3cc(C)c(C)cc32)cc1 | -0.4 | 20.5* | -2.6 | -4.2 | -11.0 | -20.3
CC(/C=C/c1ccco1)=N\NC(=O)COc1ccc(C)c(C)c1 | 0.5 | -8.5 | -20.9 | 23.1 | -4.9 | 3.0
CNS(=O)(=O)c1cccc(C(=O)OCc2cc(=O)oc3c(C)c(O)ccc23)c1 | 15.4* | 1.7 | -7.8 | 12.0 | 0.6 | -6.8
O=C(C1CCCO1)N1CCN(S(=O)(=O)c2ccc(Cl)cc2)CC1 (configuration not stated) | 6.4 | 19.9 | 19.4 | -2.2 | -0.3 | -5.0
CCOC(=O)[C@]12CCCC=C1N(Cc1ccc3c(c1)OCO3)C(=O)[C@H](CC(=O)N1CCC(c3ccccc3)CC1)C2 | 2.2 | . | -31.2 | 33.1 | . | .
c1ccc(Cc2noc(CN3CCC(CN4CCOCC4)CC3)n2)cc1 | 0.1 | 18.6 | -7.6 | -2.0 | -7.6 | -12.1
C=CCn1nc(C(=O)N2CCOCC2)cc1-c1sc(NC(=O)c2ccccc2)nc1C | 3.4 | -1.6 | -4.8 | 19.5 | 0.2 | -8.4
c1ccc(COc2ccc(CNCc3cccs3)cc2)cc1 | 11.7 | 41.1* | -7.2 | 22.1 | -5.3 | -22.8
COC(=O)c1nn(-c2ccc(OC)cc2)c(=O)cc1NN | 0.1 | 59.0* | -19.0 | 15.9 | -11.5 | -18.9
Cc1ccn2c(=O)c(NC(=O)COc3ccccc3)c(C)nc2c1 | 0.4 | -14.6 | 19.6 | -3.2 | -0.7 | 12.7
CCn1c(CNc2ccc(F)cc2)nnc1SCCN1CCCCC1 | 0.2 | 14.1 | 0.5 | 5.5 | -2.6 | -7.4
CCCc1nc2ccccc2c(=O)n1CCc1ccccc1 | 1.7 | -5.3 | 3.4 | 4.2 | -3.4 | -1.5
C[C@H]1CN([C@@H](C)CO)C(=O)c2cc(Br)cnc2O[C@@H]1CN(C)C(=O)C1CCC1 | -0.3 | -9.2 | 4.3 | 9.6 | -2.0 | 2.1
CC(C)CC(=O)N1CCC(N(CCc2ccccc2)Cc2ccccc2)CC1 | 0.1 | 56.9* | -14.2 | 19.8 | -8.0 | -27.0
